Results as given in PubChem BioAssay (NCI).
The panel holds about 83,000 compounds, 20% with a hit somewhere; the sample as a whole holds those more often.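 Results are percent growth after 48 hours of single-concentration exposure. 100 means growth as in untreated cells, lower positive values show inhibition; negative values down to -100 show cell death.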 Active and inactive are the calls of the source. The calls were made as follows: active = growth percent below 10; inactive = the rest.

Experiments:
Assay in all cases: NCI-60 one-dose screen, 48 h (100 = growth as untreated, 0 = no growth, -100 = all killed)
HL-60(TB) leukemia = details: 10 µM unless noted
NCI-H322M lung = details: 10 µM
HOP-62 NSCLC = details: 10 µM
NCI-H460 lung = details: 10 µM
NCI-H522 lung = details: 10 µM
A549/ATCC NSCLC = details: 10 µM
DU-145 prostate = details: 10 µM
SF-268 CNS = details: 10 µM
SF-295 CNS = details: 10 µM
SF-539 CNS = details: 10 µM
M14 melanoma = details: 10 µM
HCT-15 colon = details: 10 µM
HT29 colon = details: 10 µM
SNB-75 CNS = details: 10 µM
SNB-19 CNS = details: 10 µM
U251 CNS = details: 10 µM
PC-3 prostate = details: 10 µM
UACC-62 melanoma = details: 10 µM
SK-MEL-28 melanoma = details: 10 µM
SK-MEL-2 melanoma = details: 10 µM

Measured: growth

COc1ccc2[nH]cc(-c3nc(N)nnc3-c3cn(C)c4ncc(Br)cc34)c2c1
active: HL-60(TB) leukemia -44.9%

CC[C@]12C=CCN3CC[C@@]4(c5ccc(OC)cc5N(C)[C@H]4[C@@](O)(C(=O)OC)[C@@H]1OC(=O)CCCC[P+](C1CCCCC1)(C1CCCCC1)C1CCCCC1)[C@@H]32
inactive: NCI-H322M lung 16.1% | A549/ATCC NSCLC 11.6% | HCT-15 colon 75.2%
active: HOP-62 NSCLC 9.52% | NCI-H460 lung 5.27% | NCI-H522 lung -71.8% | DU-145 prostate 9.57% | SF-268 CNS -70.5% | SF-295 CNS -19.6% | SF-539 CNS -93.9% | M14 melanoma -83.5% | HT29 colon -24% | SNB-75 CNS -81.4% | SNB-19 CNS -71.1% | U251 CNS -87.9% | PC-3 prostate 3.69% | UACC-62 melanoma -96.9% | SK-MEL-28 melanoma -86.5% | SK-MEL-2 melanoma -88% | HL-60(TB) leukemia -36.7%

O=C(/C=C/c1ccccc1)c1nc2ccccc2n1Cc1ccc(F)cc1
active: HOP-62 NSCLC -26% | NCI-H460 lung -28.9% | NCI-H522 lung -33% | DU-145 prostate 2.92% | SF-295 CNS -11% | SF-539 CNS -89.1% | M14 melanoma -20.8% | HCT-15 colon -70.1% | HT29 colon -49.5% | SNB-75 CNS 3.39% | SNB-19 CNS -47.9% | U251 CNS -73.6% | PC-3 prostate -33.5% | UACC-62 melanoma -39% | SK-MEL-28 melanoma -26.4% | HL-60(TB) leukemia -25.3%
inactive: NCI-H322M lung 37% | A549/ATCC NSCLC 24.8% | SF-268 CNS 10.8% | SK-MEL-2 melanoma 18.9%

CC[C@]12C=CCN3CC[C@@]4(c5ccc(OC)cc5N(C)[C@H]4[C@@](O)(C(=O)OC)[C@@H]1OC(=O)CCC[P+](c1ccc(F)cc1)(c1ccc(F)cc1)c1ccc(F)cc1)[C@@H]32
inactive: NCI-H322M lung 65.2% | HOP-62 NSCLC 64% | NCI-H460 lung 30.9% | A549/ATCC NSCLC 54.5% | DU-145 prostate 47.7% | SF-268 CNS 42.3% | SF-295 CNS 85% | SF-539 CNS 24.2% | M14 melanoma 21.5% | HCT-15 colon 99.6% | HT29 colon 15.7% | SNB-75 CNS 39.9% | SNB-19 CNS 13.8% | U251 CNS 18.5% | PC-3 prostate 16.7%
active: NCI-H522 lung -17.7% | UACC-62 melanoma -59.5% | SK-MEL-28 melanoma -24.1% | SK-MEL-2 melanoma -46.9% | HL-60(TB) leukemia -22.9%
